Calls of active or inactive are those of the source. Cut-off read from the data, not from the text of the source: active = inhibition score above about 11; inactive = the rest.
Assay: yeast proliferation inhibition, dose response, BY4741, OD595, 24 h (AID 489042)
Settings: S. cerevisiae BY4741 growth, hits give high values
For `C[C@]12CCC3C(CC[C@H]4C[C@H](O)CC[C@]34C)C1C[C@@H](CCCCl)[C@@H]2O` (stereo not given in full), the inhibition score was 10 (inactive).
With `Oc1cccc2nc3ccccc3nc12` the inhibition score was 21 (active).
For `Nc1cc2nc3ccccc3nc2cc1N`, the inhibition score was 0 (inactive).
In the case of `C=C1C(O)[C@@H]2O[C@]3(CC[C@H](/C=C/C(C)[C@@H]4CC(C)=CC5(O[C@H](C[C@@](C)(O)C(=O)O)CCC5O)O4)O3)CC[C@H]2O[C@@H]1C(O)CC(C)[C@H]1OC2(CCCCO2)CCC1C` (stereo not given in full), the inhibition score is reported as 21 (active).
In the case of `C[C@]12CCC3C(CC[C@H]4C[C@H](O)CC[C@]34C)C1CCC2=O` (stereo not given in full), the inhibition score is reported as 0 (inactive).
In the case of `CNc1ccc2nc3ccccc3[n+](C)c2c1`, the inhibition score is reported as 0 (inactive).
For `O=c1[nH]c(O)c(C=Nc2ccc(F)c(Cl)c2)c(=O)[nH]1`, the inhibition score was 0 (inactive).
For `C[C@]12CCC3C(CC[C@H]4C[C@@H](O)CC[C@]34C)C1CC[C@@H]2OC(=O)[C@H](N)CCCCN` (stereo not given in full), the inhibition score was 0 (inactive).
In the case of `C[C@]12CCC3C(CC[C@H]4C[C@@H](O)CC[C@]34C)[C@H]1CC[C@H]2O` (stereo not given in full), the inhibition score is reported as 0 (inactive).
In the case of `Cn1c(=O)[nH]c2nncnc2c1=O`, the inhibition score is reported as 0 (inactive).
In the case of `C[n+]1c2ccccc2nc2ccc(NCCO)cc21`, the inhibition score is reported as 0 (inactive).
With `OCC[n+]1c2ccccc2nc2ccc(N3CCOCC3)cc21` the inhibition score was 0 (inactive).
In the case of `C#C[C@]1(O)[C@H](O)CC2C3CC[C@H]4C[C@@H](O)CC[C@]4(C)C3CC[C@@]21C` (stereo not given in full), the inhibition score is reported as 0 (inactive).
For `CC(=O)O[C@H]1CCC2C3CC[C@H]4[C@@H](O)[C@H](O)CC[C@]4(C)C3CC[C@@]21C` (stereo not given in full), the inhibition score was 0 (inactive).
With `Cn1c(O)c(C(=Nc2ccc(F)cc2)c2ccccc2Cl)c(=O)n(C)c1=O` the inhibition score was 10 (inactive).

— PubChem BioAssay AID489042 (NMMLSC, 2010)
